# Data published in PubChem BioAssay AID1159580 (chemical genetic matrix, 2015).
# Among all 5,500 compounds or so, about 2,000 (36%) were called active. Roughly 18% stayed inconclusive and do not appear here. This is one part of the list. Values without a mark were called inactive. No stated cut-off is given here; in the data, active means normalized growth mostly below about 0.91 (no sharp cut-off); inconclusive means no clear call, values can overlap the other calls; inactive means mostly above about 0.92.
# Experiment: chemical genetic growth profiling, strain panel (AID 1159580);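 further: tested at 20 µM; growth read once vehicle control cultures reached saturation at 30 °C; 1 = growth at the plate median or of vehicle wells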
# Conditions: S. cerevisiae deletion strains, growth OD
structure (smiles),measurement,setting,value
Cc1cc(N=Cc2cc(Cl)cc(Cl)c2O)no1,normalized growth,"locus YAR019C, strain CDC15, stronger effect = lower value",0.945
same,normalized growth,"locus YBL105C, strain PKC1, stronger effect = lower value",0.964
same,normalized growth,"locus YBR135W, strain CKS1, stronger effect = lower value",0.971
same,normalized growth,"locus YBR136W, strain MEC1, stronger effect = lower value",0.953
same,normalized growth,"locus YBR160W, strain CDC28, stronger effect = lower value",0.964
same,normalized growth,"locus YDL017W, strain CDC7, stronger effect = lower value",0.968
same,normalized growth,"locus YDL028C, strain MPS1, stronger effect = lower value",0.95
same,normalized growth,"locus YDL101C, strain DUN1, stronger effect = lower value",0.965
same,normalized growth,"locus YDL108W, strain KIN28, stronger effect = lower value",0.957
same,normalized growth,"locus YDL132W, strain cdc53, stronger effect = lower value",0.975
same,normalized growth,"locus YDL214C, strain PRR2, stronger effect = lower value",0.561 (active)
same,normalized growth,"locus YDR052C, strain DBF4, stronger effect = lower value",0.972
same,normalized growth,"locus YDR054C, strain cdc34, stronger effect = lower value",0.965
same,normalized growth,"locus YDR226W, strain ADK1, stronger effect = lower value",0.974
same,normalized growth,"locus YDR477W, strain SNF1, stronger effect = lower value",0.526 (active)
same,normalized growth,"locus YER123W, strain YCK3, stronger effect = lower value",0.307 (active)
same,normalized growth,"locus YER133W, strain GLC7, stronger effect = lower value",0.576 (active)
same,normalized growth,"locus YFL009W, strain cdc4, stronger effect = lower value",0.97
same,normalized growth,"locus YFL029C, strain CAK1, stronger effect = lower value",0.958
same,normalized growth,"locus YFR003C, strain YPI1, stronger effect = lower value",0.95
same,normalized growth,"locus YFR019W, strain FAB1, stronger effect = lower value",0.517 (active)
same,normalized growth,"locus YFR028C, strain CDC14, stronger effect = lower value",0.971
same,normalized growth,"locus YGR040W, strain KSS1, stronger effect = lower value",0.574 (active)
same,normalized growth,"locus YGR052W, strain FMP48, stronger effect = lower value",0.504 (active)
same,normalized growth,"locus YGR092W, strain DBF2, stronger effect = lower value",0.187 (active)
same,normalized growth,"locus YHR030C, strain SLT2, stronger effect = lower value",0.26 (active)
same,normalized growth,"locus YHR079C, strain IRE1, stronger effect = lower value",0.249 (active)
same,normalized growth,"locus YHR082C, strain KSP1, stronger effect = lower value",0.493 (active)
same,normalized growth,"locus YHR205W, strain SCH9, stronger effect = lower value",0.407 (active)
same,normalized growth,"locus YIL147C, strain SLN1, stronger effect = lower value",0.946
same,normalized growth,"locus YJL095W, strain BCK1, stronger effect = lower value",0.259 (active)
same,normalized growth,"locus YJL128C, strain PBS2, stronger effect = lower value",0.952
same,normalized growth,"locus YJL157C, strain FAR1, stronger effect = lower value",0.478 (active)
same,normalized growth,"locus YJR016C, strain ILV3, stronger effect = lower value",0.973
same,normalized growth,"locus YJR066W, strain TOR1 (second series), stronger effect = lower value",0.565 (active)
same,normalized growth,"locus YJR066W, strain TOR1, stronger effect = lower value",0.387 (active)
same,normalized growth,"locus YKL048C, strain ELM1, stronger effect = lower value",0.651 (active)
same,normalized growth,"locus YKL067W, strain YNK1, stronger effect = lower value",0.521 (active)
same,normalized growth,"locus YKL101W, strain HSL1, stronger effect = lower value",0.5 (active)
same,normalized growth,"locus YKL193C, strain SDS22, stronger effect = lower value",0.971
same,normalized growth,"locus YKL203C, strain TOR2, stronger effect = lower value",0.613 (active)
same,normalized growth,"locus YLR113W, strain HOG1, stronger effect = lower value",0.337 (active)
same,normalized growth,"locus YLR133W, strain CKI1, stronger effect = lower value",0.486 (active)
same,normalized growth,"locus YLR403W, strain SFP1, stronger effect = lower value",0.375 (active)
same,normalized growth,"locus YML070W, strain DAK1, stronger effect = lower value",0.372 (active)
same,normalized growth,"locus YMR001C, strain CDC5, stronger effect = lower value",0.963
same,normalized growth,"locus YMR205C, strain PFK2 (second series), stronger effect = lower value",0.514 (active)
same,normalized growth,"locus YMR277W, strain FCP1, stronger effect = lower value",0.968
same,normalized growth,"locus YNL006W, strain LST8, stronger effect = lower value",0.969
same,normalized growth,"locus YNL020C, strain ARK1, stronger effect = lower value",0.462 (active)
same,normalized growth,"locus YNL161W, strain CBK1, stronger effect = lower value",0.967
same,normalized growth,"locus YNL183C, strain NPR1, stronger effect = lower value",0.429 (active)
same,normalized growth,"locus YNL207W, strain RIO2, stronger effect = lower value",0.977
same,normalized growth,"locus YNL222W, strain SSU72, stronger effect = lower value",0.96
same,normalized growth,"locus YNL307C, strain MCK1 (second series), stronger effect = lower value",0.37 (active)
same,normalized growth,"locus YOL078W, strain AVO1, stronger effect = lower value",0.967
same,normalized growth,"locus YOL136C, strain PFK27, stronger effect = lower value",0.349 (active)
same,normalized growth,"locus YOR061W, strain CKA2, stronger effect = lower value",0.32 (active)
same,normalized growth,"locus YOR119C, strain RIO1, stronger effect = lower value",0.571 (active)
same,normalized growth,"locus YOR231W, strain MKK1, stronger effect = lower value",0.272 (active)
same,normalized growth,"locus YOR329C, strain SCD5, stronger effect = lower value",0.952
same,normalized growth,"locus YPL031C, strain PHO85, stronger effect = lower value",0.483 (active)
same,normalized growth,"locus YPL153C, strain RAD53, stronger effect = lower value",0.405 (active)
same,normalized growth,"locus YPL204W, strain HRR25, stronger effect = lower value",0.467 (active)
same,normalized growth,"locus YPL209C, strain IPL1, stronger effect = lower value",0.969
same,normalized growth,"locus YPL256C, strain CLN2, stronger effect = lower value",0.343 (active)
same,normalized growth,"locus YPR025C, strain CCL1, stronger effect = lower value",0.969
same,normalized growth,"locus YPR106W, strain ISR1, stronger effect = lower value",0.976
same,normalized growth,"locus YPR111W, strain DBF20, stronger effect = lower value",0.972
same,normalized growth,"strain NNK1, stronger effect = lower value",0.965
same,normalized growth,"strain TSCII, stronger effect = lower value",0.96
